Inconclusive results are not listed. The source made the active and inactive calls. The call rests on the fitted dose curve; in most records, active means well fitted cell-killing curve with a large enough effect; inconclusive means small, poorly fitted or top-dose-only effect, or effect the other way; inactive means no such curve, though single readings can be large or run the other way.
Tested on: CAOV3
Experiment: Confirmatory qHTS for gynecologic anti-cancer compounds from libraries of approved drugs and bioactive compounds; further: nearly all actives have a fitted effect of over 55% in size
Details: gynecologic cancer cell panel viability, ATPlite luminescence, 48 h; series mostly up to 57.6 µM; activity change, negative = viability loss: at the top concentration
In short: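 Seeding 1,000 cells per well preceded overnight (16 h) attachment, after which 48 h drug treatment across 57.5 uM–0.977 nM (11 points) was applied. Remaining cellular ATP, detected by ATPlite luminescence, defined IC50.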
On the % scale 0 is the no-effect control and ±100 the full control effect; potency means the concentration at half of the fitted maximal effect.

Row | SMILES | Potency | activity change, negative = viability loss
1 | CC[C@@]1(O)C(=O)OCc2c1cc1n(c2=O)Cc2cc3c(CN(C)C)c(O)ccc3nc2-1 | 0.544 µM (active) | –
2 | CC[C@H](Nc1ncnc2nc[nH]c12)c1nc2cccc(F)c2c(=O)n1-c1ccccc1 | – | -13.8% [at 10.7 µM] (inactive)
3 | OCCNC1CCCc2c1[nH]c1ccc(-c3ccccc3)cc21 (centres undefined) | 24.3 µM (active) | –
4 | O=C(/C=C/c1cccc(S(=O)(=O)Nc2ccccc2)c1)NO | 10.6 µM (active) | –
5 | C[C@]12CCC(=O)C=C1CC[C@@H]1[C@@H]2[C@@H](O)C[C@@]2(C)[C@H]1CC[C@]2(O)C(=O)CO | – | -8.12% (inactive)
6 | CCN1CCN(Cc2ccc(-c3cc4c(NC(C)c5ccccc5)ncnc4[nH]3)cc2)CC1 (centres undefined) | 27.3 µM (active) | –
7 | COc1cc2c(c(OC)c1OC)-c1ccc(OC)c(=O)cc1[C@@H](NC(C)=O)CC2 | – | 0.285% [at 486 µM] (inactive)
8 | Cc1cc(Nc2nc(N[C@@H](C)c3ccc(F)cc3)c(C#N)cc2F)n[nH]1 | 17.2 µM (active) | –
9 | CC(C)CC(=O)Nc1n[nH]c2c1CN(C(=O)C1CCN(C)CC1)C2(C)C | 1.22 µM (active) | –
10 | CC(=O)c1cnc2ccc(-c3cc(Cl)c(O)c(Cl)c3)nc2c1NC1CCC(CN(C)C)CC1 (centres undefined) | 0.157 µM (active) | –
11 | CC(Oc1cc(-n2cnc3ccc(CN4CCN(C)CC4)cc32)sc1C(N)=O)c1ccccc1C(F)(F)F (centres undefined) | 27.3 µM (active) | –
12 | N#CC1(c2cccc(C(=O)Nc3cc(Oc4ccc5nc(NC(=O)C6CC6)sc5n4)ccc3F)c2Cl)CC1 | – | -11.2% (inactive)
13 | C[C@@H](Oc1cc(-c2cnn(C3CCNCC3)c2)cnc1N)c1c(Cl)ccc(F)c1Cl | 17.2 µM (active) | –
14 | CN1C2CCC1CC(OC(=O)[C@H](CO)c1ccccc1)C2 (some centres undefined) | – | -6.01% (inactive)
15 | NS(=O)(=O)OC[C@@H]1C[C@@H](n2ccc3c(N[C@H]4CCc5ccccc54)ncnc32)C[C@@H]1O | 3.06 µM (active) | –
16 | Cc1nc(N)sc1-c1ccnc(Nc2ccc(N3CCOCC3)cc2)n1 | 3.43 µM (active) | –
17 | CN1CCN(Cc2ccc(NC(=O)Nc3ccc(Oc4cc(NC(=O)C5CC5)ncn4)cc3)cc2C(F)(F)F)CC1 | 13.7 µM (active) | –

Row | SMILES | Potency | activity change, negative = viability loss
18 | FC(F)(F)c1ccc(/C=C/c2nc(COc3ccc(CCCCn4ccnn4)cc3)co2)cc1 | – | -31% (inactive)
19 | Cc1csc(NC(=O)c2sc3nc4c(c(C(F)(F)F)c3c2N)CCC4)n1 | 1.72 µM (active) | –
20 | CO[C@@]12[C@H](COC(N)=O)C3=C(C(=O)C(C)=C(N)C3=O)N1C[C@@H]1N[C@@H]12 | – | 15.3% (inactive)
21 | Cc1cnc(Nc2cccc(CN3CCOCC3)c2)nc1Nc1cccc(S(=O)(=O)NC(C)(C)C)c1 | 10.9 µM (active) | –
22 | COc1cc(C(=O)N2CCC(N3CCN(C)CC3)CC2)ccc1Nc1ncc2c(n1)N(C)c1ccccc1C(=O)N2C | 10.9 µM (active) | –
23 | Fc1cc(-c2cccc3ncc(-c4cnn(C5CCNCC5)c4)nc23)cc(F)c1CN1CCOCC1 | 27.3 µM (active) | –
24 | CN1CCN(CCOc2cc(OC3CCOCC3)c3c(Nc4c(Cl)ccc5c4OCO5)ncnc3c2)CC1 | – | -11.2% (inactive)
25 | O=c1cc(CN2CCOCC2)occ1OCCCCCSc1ccnc2cc(C(F)(F)F)ccc12 | – | -24.7% (inactive)
26 | CCCCc1oc2ccccc2c1C(=O)c1cc(I)c(OCCN(CC)CC)c(I)c1 | 79.4 µM (active) | –
27 | Cc1[nH]c2ccccc2c1CCNCc1ccc(/C=C/C(=O)NO)cc1 | 0.685 µM (active) | –
28 | NC(=O)c1cnc(-c2ccc(C3(N)CCC3)cc2)c(-c2ccccc2)c1 | 30.6 µM (active) | –
29 | Cc1cc(SCc2sc(-c3ccc(C(F)(F)F)cc3)nc2C)ccc1OCC(=O)O | – | 6.68% (inactive)
30 | NC1(c2ccc(-c3nc4ccn5c(=O)[nH]nc5c4cc3-c3ccccc3)cc2)CCC1 | – | 4.9% (inactive)
31 | CN[C@@H](C)C(=O)N[C@H]1CN(C(=O)CC(C)C)CC[C@H]2CC[C@@H](C(=O)NC(c3ccccc3)c3ccccc3)N2C1=O | – | -7.72% (inactive)
32 | Nc1ccc(-c2ccc3ncc4ccc(=O)n(-c5cccc(C(F)(F)F)c5)c4c3c2)cn1 | 3.43 µM (active) | –
33 | Cn1cnc2c(F)c(Nc3ccc(Br)cc3Cl)c(C(=O)NOCCO)cc21 | – | -18.7% (inactive)
34 | O=C(NOC[C@H](O)CO)c1ccc(F)c(F)c1Nc1ccc(I)cc1F | – | -17% (inactive)
